# Measurements taken from PubChem BioAssay AID1159580 (chemical genetic matrix, 2015).
# Values joined by “and” are separate entries in the source; they are usually repeats but may differ in a detail not shown here. Identical values can stand only once. The whole screen tested about 5,500 compounds, of which about 2,000 (36%) were called active. About 18% were inconclusive and are not listed. Rule as the data show it: active = normalized growth mostly below about 0.91 (no sharp cut-off); inconclusive = no clear call, values can overlap the other calls; inactive = mostly above about 0.92. Some of the results follow.
# Test: chemical genetic growth profiling, strain panel (AID 1159580);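 also: tested at 20 µM; growth read once vehicle control cultures reached saturation at 30 °C; 1 = growth at the plate median or of vehicle wells; lower values mean less growth of the strain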
# Details: S. cerevisiae deletion strains, growth OD
structure (smiles),measurement,setting,value
C#CCCCCCCCCCCCC(O)CC(O)CO (configuration not stated),normalized growth,"locus YAL013W, strain DEP1, stronger effect = lower value",1 (inactive)
same,normalized growth,"locus YAL021C, strain ccr4, stronger effect = lower value",0.979 (inactive)
same,normalized growth,"locus YAL026C, strain drs2, stronger effect = lower value",0.992 (inactive)
same,normalized growth,"locus YAL030W, strain snc1, stronger effect = lower value",0.99 (inactive)
same,normalized growth,"locus YBL061C, strain skt5, stronger effect = lower value",0.987 (inactive)
same,normalized growth,"locus YBR009C, strain hhf1, stronger effect = lower value",0.991 (inactive)
same,normalized growth,"locus YBR021W, strain FUR4, stronger effect = lower value",0.974 (inactive)
same,normalized growth,"locus YBR023C, strain chs3, stronger effect = lower value",0.983 (inactive)
same,normalized growth,"locus YBR171W, strain sec66, stronger effect = lower value",0.999 (inactive)
same,normalized growth,"locus YBR229C, strain ROT2, stronger effect = lower value",1 (inactive)
same,normalized growth,"locus YBR231C, strain swc5, stronger effect = lower value",0.993 (inactive)
same,normalized growth,"locus YBR279W, strain paf1, stronger effect = lower value",0.995 (inactive)
same,normalized growth,"locus YCL011C, strain gbp2, stronger effect = lower value",0.988 (inactive)
same,normalized growth,"locus YCL016C, strain dcc1, stronger effect = lower value",0.97 (inactive)
same,normalized growth,"locus YCL029C, strain bik1, stronger effect = lower value",1.01 (inactive)
same,normalized growth,"locus YCL061C, strain MRC1, stronger effect = lower value",0.979 (inactive)
same,normalized growth,"locus YCL069W, strain vba3, stronger effect = lower value",0.992 (inactive)
same,normalized growth,"locus YCR088W, strain abp1, stronger effect = lower value",0.985 (inactive)
same,normalized growth,"locus YDL005C, strain med2, stronger effect = lower value",0.974 (inactive)
same,normalized growth,"locus YDL035C, strain GPR1, stronger effect = lower value",0.984 (inactive)
same,normalized growth,"locus YDL040C, strain nat1, stronger effect = lower value",0.988 (inactive)
same,normalized growth,"locus YDL074C, strain BRE1, stronger effect = lower value",0.988 (inactive)
same,normalized growth,"locus YDL101C, strain DUN1, stronger effect = lower value",1.01 (inactive)
same,normalized growth,"locus YDL134C, strain PPH21, stronger effect = lower value",0.995 (inactive)
same,normalized growth,"locus YDL185W, strain tfp1, stronger effect = lower value",1.01 (inactive)
same,normalized growth,"locus YDL192W, strain arf1, stronger effect = lower value",1 (inactive)
same,normalized growth,"locus YDR001C, strain nth1, stronger effect = lower value",0.982 (inactive)
same,normalized growth,"locus YDR069C, strain doa4, stronger effect = lower value",0.994 (inactive)
same,normalized growth,"locus YDR101C, strain arx1, stronger effect = lower value",0.987 (inactive)
same,normalized growth,"locus YDR137W, strain rgp1, stronger effect = lower value",0.986 (inactive)
same,normalized growth,"locus YDR150W, strain NUM1, stronger effect = lower value",0.999 (inactive)
same,normalized growth,"locus YDR159W, strain sac3, stronger effect = lower value",1 (inactive)
same,normalized growth,"locus YDR162C, strain NBP2, stronger effect = lower value",1.03 (inactive)
same,normalized growth,"locus YDR195W, strain ref2",0.986 (inactive)
same,normalized growth,"locus YDR297W, strain sur2, stronger effect = lower value",0.988 (inactive)
same,normalized growth,"locus YDR318W, strain mcm21, stronger effect = lower value",1.01 (inactive)
same,normalized growth,"locus YDR334W, strain swr1, stronger effect = lower value",0.991 (inactive)
same,normalized growth,"locus YDR335W, strain msn5, stronger effect = lower value",0.988 (inactive)
same,normalized growth,"locus YDR388W, stronger effect = lower value",0.999 (inactive)
same,normalized growth,"locus YDR392W, strain spt3, stronger effect = lower value",0.877 (inactive)
same,normalized growth,"locus YDR502C, strain sam2, stronger effect = lower value",1 (inactive)
same,normalized growth,"locus YEL003W, strain gim4, stronger effect = lower value",0.98 (inactive)
same,normalized growth,"locus YEL037C, strain rad23, stronger effect = lower value",0.995 (inactive)
same,normalized growth,"locus YEL061C, strain CIN8 (second series), stronger effect = lower value",0.986 (inactive)
same,normalized growth,"locus YEL061C, strain CIN8, stronger effect = lower value",0.997 (inactive)
same,normalized growth,"locus YER015W, strain faa2, stronger effect = lower value",0.972 (inactive)
same,normalized growth,"locus YER016W, strain bim1, stronger effect = lower value",0.989 (inactive)
same,normalized growth,"locus YER110C, stronger effect = lower value",1 (inactive)
same,normalized growth,"locus YER111C, strain swi4, stronger effect = lower value",0.971 (inactive)
same,normalized growth,"locus YER155C, strain BEM2 (second series), stronger effect = lower value",0.953 (inactive)
same,normalized growth,"locus YER155C, strain BEM2, stronger effect = lower value",1.01 (inactive)
same,normalized growth,"locus YER167W, strain BCK2, stronger effect = lower value",0.998 (inactive)
same,normalized growth,"locus YFR010W, strain ubp6, stronger effect = lower value",0.993 (inactive)
same,normalized growth,"locus YGL078C, strain dbp3, stronger effect = lower value",1.02 (inactive)
same,normalized growth,"locus YGL086W, strain mad1, stronger effect = lower value",1.01 (inactive)
same,normalized growth,"locus YGL167C, strain pmr1, stronger effect = lower value",0.983 (inactive)
same,normalized growth,"locus YGL173C, strain kem1, stronger effect = lower value",0.983 (inactive)
same,normalized growth,"locus YGL227W, strain vid30, stronger effect = lower value",0.993 (inactive)
same,normalized growth,"locus YGL240W, strain doc1, stronger effect = lower value",1 (inactive)
same,normalized growth,"locus YGL248W, strain PDE1, stronger effect = lower value",0.997 (inactive)
same,normalized growth,"locus YGL253W, strain hxk2, stronger effect = lower value",0.991 (inactive)
same,normalized growth,"locus YGR078C, strain PAC10, stronger effect = lower value",0.981 (inactive)
same,normalized growth,"locus YGR135W, strain pre9, stronger effect = lower value",0.992 (inactive)
same,normalized growth,"locus YGR229C, strain SMI1, stronger effect = lower value",1.07 (inactive)
same,normalized growth,"locus YGR252W, strain gcn5, stronger effect = lower value",0.993 (inactive)
same,normalized growth,"locus YHR013C, strain ard1, stronger effect = lower value",0.939 (inactive)
same,normalized growth,"locus YHR027C, strain rpn1, stronger effect = lower value",0.984 (inactive)
same,normalized growth,"locus YHR030C, strain SLT2, stronger effect = lower value",0.999 (inactive) and 0.85 (active)
same,normalized growth,"locus YHR079C, strain IRE1 (second series), stronger effect = lower value",1 (inactive)
same,normalized growth,"locus YHR079C, strain IRE1, stronger effect = lower value",0.782 (active)
same,normalized growth,"locus YHR094C, strain hxt1, stronger effect = lower value",1.01 (inactive)
same,normalized growth,"locus YHR129C, strain ARP1, stronger effect = lower value",0.996 (inactive)
same,normalized growth,"locus YHR142W, strain chs7, stronger effect = lower value",0.96 (inactive)
same,normalized growth,"locus YHR200W, strain rpn10, stronger effect = lower value",1.01 (inactive)
same,normalized growth,"locus YIL066C, strain RNR3, stronger effect = lower value",0.983 (inactive)
same,normalized growth,"locus YIL073C, strain SPO22, stronger effect = lower value",1.03 (inactive)
same,normalized growth,"locus YIL125W, strain kgd1, stronger effect = lower value",1.03 (inactive)
same,normalized growth,"locus YIR030C, strain dcg1, stronger effect = lower value",1 (inactive)
same,normalized growth,"locus YJL092W, strain hpr5, stronger effect = lower value",0.98 (inactive)
same,normalized growth,"locus YJL095W, strain BCK1 (second series), stronger effect = lower value",0.985 (inactive)
same,normalized growth,"locus YJL095W, strain BCK1, stronger effect = lower value",1.03 (inactive) and 0.819 (active)
same,normalized growth,"locus YJL115W, strain asf1, stronger effect = lower value",0.968 (inactive)
same,normalized growth,"locus YJL129C, strain trk1, stronger effect = lower value",0.963 (inactive)
same,normalized growth,"locus YJL134W, strain LCB3, stronger effect = lower value",1.03 (inactive)
same,normalized growth,"locus YJL154C, strain vps35, stronger effect = lower value",0.976 (inactive)
same,normalized growth,"locus YJL164C, strain tpk1, stronger effect = lower value",0.982 (inactive)
same,normalized growth,"locus YJL166W, strain qcr8, stronger effect = lower value",0.98 (inactive)
same,normalized growth,"locus YJL168C, strain set2, stronger effect = lower value",1.01 (inactive)
same,normalized growth,"locus YJL187C, strain SWE1 (second series), stronger effect = lower value",0.992 (inactive)
same,normalized growth,"locus YJL187C, strain SWE1, stronger effect = lower value",0.979 (inactive)
same,normalized growth,"locus YJR043C, strain POL32, stronger effect = lower value",0.989 (inactive)
same,normalized growth,"locus YJR066W, strain TOR1, stronger effect = lower value",0.835 (inactive)
